Screens from PubChem.
An excerpt weighted towards active compounds, which were near 9.4% of everything screened.
SMN2 splice enh – qHTS Assay for Enhancers of SMN2 Splice Variant Expression | HEK293 SMN2-luciferase splicing reporter, luminescence, 30-36 h | Potency, µM (series often up to 46.1 µM), inactives show at the highest dose activity change, positive = activation, hits mostly activators | actives 2.8% (n = 210,000) | AID 1458, 2008; also: % of control where 0% means no effect; nearly all actives have a fitted effect of over 55% in size
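HEK293 cells carry an SMN2 […]–luciferase reporter in which exon 7 inclusion puts luciferase in frame. Cells were plated 10-12 h before compound addition, then incubated 30-36 h at 37C. ONE-Glo luminescence was read; sodium butyrate at 4.5 mM final served as control.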
ELG1 genotox – qHTS screen for small molecules that induce genotoxicity in human embryonic kidney (HEK293T) cells expressing luciferase-tagged ELG1; HEK293T ELG1-luciferase reporter, luminescence, 16 h; Potency, µM (highest dose often 46 µM), without a hit: at the top dose activity change, positive = activation, most hits filed as activators; actives 1.3% (n = 330,000); also: % of control where 0% means no effect; nearly all actives have a fitted effect of over 60% in size
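DMSO vehicle served as control against compound-treated ELG1-luciferase HEK293T cells; exposure lasted 16 hr at 37 °C and 5% CO2, followed by ONE-Glo luminescence detection after 30 min.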
Rab9 promoter act – qHTS Assay for Rab9 Promoter Activators; Huh7 Rab9 promoter-luciferase reporter, luminescence, 24 h; Potency, µM (titrated, usually from 9.22 µM), inactives show at the highest dose activation, negative = inhibition, most hits filed as activators; actives 2.8% (n = 320,000); also: % of control where 0% means no effect; nearly all actives have a fitted effect of over 60% in size
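Huh7 cells stably carrying Rab9 promoter–luciferase reporter, plated 1500 cells/well, compound added after 2 h and incubated 24 h at 37 °C; luciferase luminescence then read after 10 min with detection reagent.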
FLuc counter – qHTS profiling assay for firefly luciferase inhibitor/activator using purifed enzyme and Km concentrations of substrates (counterscreen for miR-21 project); Luciferin 4-monooxygenase (Photinus pyralis), P08659; purified FLuc, Km substrates, luminescence inhibition; Potency, µM (doses to about 57.5 µM), without a hit: at the highest dose activity change, negative = inhibition, actives largely listed as inhibitors; actives 6.9% (n = 360,000);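 also: plate controls were vehicle for no effect and reference inhibitor for full effect; nearly all actives have a fitted effect of over 55% in size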
Target sequence (P08659 whole entry, looked up): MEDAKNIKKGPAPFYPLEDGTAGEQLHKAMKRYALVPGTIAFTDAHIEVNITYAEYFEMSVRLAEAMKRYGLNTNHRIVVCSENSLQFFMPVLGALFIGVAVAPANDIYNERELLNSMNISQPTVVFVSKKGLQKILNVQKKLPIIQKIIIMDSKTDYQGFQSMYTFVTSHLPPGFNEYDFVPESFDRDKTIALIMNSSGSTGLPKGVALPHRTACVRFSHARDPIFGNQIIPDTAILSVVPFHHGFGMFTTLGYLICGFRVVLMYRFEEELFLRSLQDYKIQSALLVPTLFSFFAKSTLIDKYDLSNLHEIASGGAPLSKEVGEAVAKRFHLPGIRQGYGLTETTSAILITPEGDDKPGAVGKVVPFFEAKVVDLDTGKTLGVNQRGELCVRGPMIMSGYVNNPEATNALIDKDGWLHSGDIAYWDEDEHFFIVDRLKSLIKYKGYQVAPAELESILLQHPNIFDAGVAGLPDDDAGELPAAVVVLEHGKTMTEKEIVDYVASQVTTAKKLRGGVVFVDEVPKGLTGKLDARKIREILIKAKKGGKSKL
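Biochemical qHTS of compounds, final roughly 60 µM downward over six points, against 10 nM purified firefly luciferase using Km concentrations of substrates (10 uM D-luciferin, 10 uM ATP) in Tris acetate pH 7.5 buffer; luminescence output.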
ELG1 repair inh – qHTS screen for small molecules that inhibit ELG1-dependent DNA repair in human embryonic kidney (HEK293T) cells expressing luciferase-tagged ELG1 | Potency, µM (highest dose often 46.1 µM), for the others: at the highest dose activity change, negative = inhibition, actives largely listed as inhibitors | HEK293T ELG1-luciferase reporter, luminescence, 16 h; DNA damage induced by 5-fluorouridine | AID 504467, 2011 | actives 2.3% (n = 330,000); also: % is scaled to controls: 0 for no effect and ±100 for the full control effect; nearly all actives have a fitted effect of over 55% in size
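Reporter activity after DNA damage by 5-fluorouridine is monitored. Compound-treated cells incubate 16 hr at 37 °C, then ONE-Glo is added for 30 min before luminescence reading.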
NPC1 promoter act – qHTS Assay for NPC1 Promoter Activators; Huh7 NPC1 promoter luciferase reporter, 24 h; actives 2.4% (n = 320,000); Potency, µM (doses to about 9.22 µM), for the others: at the top dose activation, actives largely listed as activators; AID 485313, 2010; also: % of control where 0% means no effect; nearly all actives have a fitted effect of over 60% in size
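Stably transfected Huh7 (NPC1 promoter→luciferase), 1500 cells/well in Opti-MEM + 10% FBS, 2 h settle, then compound 24 h at 37 °C. Luminescence after 10 min with Amplite reagent.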
Active calls of the source: *; ? = inconclusive; nt = no result given; [ ] = dose if it differs, or a comment. Calls follow the shape of the dose curve; as a rule, active = well fitted curve in the direction sought with a large enough effect; inconclusive = small, poorly fitted or top-dose-only effect, or another doubt; inactive = no such curve, though single readings can be large; an effect the other way counts as inactive or inconclusive. Potency is read from the fitted curve at half-maximal effect.

SMILES | SMN2 splice enh | ELG1 genotox | Rab9 promoter act | FLuc counter | ELG1 repair inh | NPC1 promoter act
Cc1cccn2cc(-c3c[nH]c4ccccc34)nc12 | 13µM* | ? | ? | 19µM* | ? | ?
Cc1cccc(C)c1OCc1nc2ccccc2c(=O)n1/N=C/c1c[nH]c2ccccc12 | nt | -13% | -1% | -1% | 8.2µM* | 1%
CCOc1ccccc1C(=O)N(Cc1cc(OC)c(OC)c(OC)c1)c1ccccn1 | nt | nt | nt | -3% | nt | nt
COc1ccc(OC)c(NC(=O)C(C)n2c(=O)c(-c3ccccc3NC(C)=O)nc3ccccc32)c1 (stereo not drawn) | nt | nt | nt | -7% | nt | nt
CC1(C)Cc2nc3sc4c(=O)n(Cc5ccccc5)cnc4c3cc2CS1 | -40% | 2% | 14% | -7% | ? | -1%
CC(C)(C)OC(=O)C[C@@H]1C/C=C\C[C@@H](CC(=O)N(CCO)Cc2ccccc2)C(=O)NC[C@@H](c2ccccc2)OC1=O | nt | -3% | nt | nt | ? | nt
COc1ccc2cc(/C(C)=N/NC(=S)Nc3cc(S(=O)(=O)N4CCOCC4)ccc3N3CCOCC3)ccc2c1 | 7% | 6% | -1% | -16% | 4.6µM* | -1%
COc1ccc(NC(=O)c2cccn(CC=C(C)C)c2=O)cc1 | 2% | 6% | 1.6µM* | 17µM* | -1% | ?
O=C(N/N=C/c1ccccn1)c1ccc(NC(=O)c2cccc([N+](=O)[O-])c2)cc1 | 1% | -4% | 9% | ? | 16µM* | 6%
C=CC[C@H](CC(=O)N(CCO)Cc1ccccc1)C(=O)N[C@@H](C)COC(=O)[C@H](CC=C)CC(=O)OC(C)(C)C | nt | -6% | nt | nt | 23µM* | nt
CC(CC(=O)O)(CC(=O)O)c1ccccc1 | -6%[9.22 µM] | nt | nt | nt | nt | nt
Cc1ccc2oc(-c3ccc(C)c(NC(=O)c4ccc5c(c4)OCCO5)c3)nc2c1 | 2% | nt | nt | -16% | nt | nt
Cc1cc(NC(=O)CSc2nc(C(C)C)nc3c2c(=O)n(C)c(=O)n3C)no1 | -14% | -5% | -5% | 0% | -20% | 0%
O=C(NN1C(=O)/C(=C/C=C/c2ccco2)SC1=S)c1ccccc1O | nt | 2% | -3% | 19µM* | -6% | 2%
COc1ccc(C)cc1Nc1nc2cc(Cl)c(Cl)cc2nc1-n1nc(C)cc1C | -5% | nt | nt | -4% | nt | nt
O=C(Nc1ccc(Cl)cc1[N+](=O)[O-])c1ccc2c(c1)OCCO2 | nt | 4.1µM* | 0.45µM* | ? | ? | 0.56µM*
O=C(CCNC(=O)c1ccccc1Cl)Nc1cc(C(F)(F)F)ccc1Cl | -15% | 0% | 1% | -1% | 0% | -5%
Cc1cc(C)c2c(=O)cc(C(=O)Nc3ccc(C)c(Cl)c3)oc2c1 | 7% | nt | nt | -4% | nt | nt
COc1ccc(-c2cc(-c3nnc(-c4ccncc4)o3)c3ccccc3n2)cc1 | -6%[1.84 µM] | 0% | -4% | 2.7µM* | ? | -4%
C/C(=N\NC(=O)c1cc(-c2ccc(C)s2)[nH]n1)c1ccco1 | 11µM* | 14% | 28% | 21µM* | ? | 23%
O=C1CCc2cc(S(=O)(=O)NC(C(=O)Nc3ccc(F)cc3)c3ccccc3)ccc2N1 (stereo not drawn) | 16% | nt | nt | 4% | nt | nt
CSC(=S)N/N=C(\C)c1ccccc1 | -5% | ? | 12% | 21µM* | ? | 1%
CCCCC(=O)Nc1sc2c(c1C(N)=O)CCC2 | ? | ? | ? | 21µM* | ? | 21%
CNC(=S)SCCOc1ccccc1 | nt | 1% | 10% | 15µM* | ? | 2%
COc1ccc(O[C@H]2C=C[C@@H](c3ccccc3)O[C@@H]2COC(=O)CC/C(C)=N/O[C@@H](C)c2cn([C@H](CO)Cc3ccccc3)nn2)cc1 | -32% | -5% | -1% | 2% | ? | -2%
SMILES | SMN2 splice enh | ELG1 genotox | Rab9 promoter act | FLuc counter | ELG1 repair inh | NPC1 promoter act
COc1cccc(C(=O)Nc2ccc(NC(=O)C3CC3)cn2)c1 | 43% | ? | 3.2µM* | 7.6µM* | ? | 2µM*
N#Cc1ccc(-c2csc(N3CCC(C(N)=O)CC3)n2)cc1 | nt | nt | nt | -10% | nt | nt
O=C(CCl)NC(=O)NC12CC3CC(CC(C3)C1)C2 | 1% | 0% | -44% | -10% | 16µM* | -16%
COc1cc(OC)c(C#N)c(S(=O)(=O)Cc2ccccc2)c1 | -13% | -1% | -4% | -5% | -4% | 3%
Cc1ccc(C(=O)Nc2cccc(C(=O)NCc3ccccc3)c2)cc1 | -14% | -8% | 10% | 8.5µM* | ? | 13%
CCOC(=O)c1sc(NC(=O)c2ccc(S(=O)(=O)N(C)C)cc2)cc1C | -19% | -20% | -6% | -26% | 16µM* | -10%
c1csc(-c2nnc(N3CCOCC3)c3ccccc23)c1 | -22% | 3% | -2% | ? | -10% | -13%
O=C(O)/C=C/C(=O)Nc1ccccc1C(=O)OCC(=O)c1ccc2c(c1)OCCO2 | -1% | 12% | 15% | 0.19µM* | ? | 2%
COc1cc2oc(-c3ccc(O)cc3)cc(=O)c2c(OC)c1O | nt | 16µM* | 1% | 24µM* | ? | -2%
Oc1c(Br)cc(Br)cc1C=Nc1ccc2c(c1)OCCO2 | 0% | ? | 4% | 24µM* | ? | 1%
O=C(CN1CCCC1)N1c2ccccc2C=Cc2ccccc21 | -2% | -1% | -2% | 0% | 6% | -6%
Clc1ccc(Nc2ncnc3c2cnn3-c2ccccc2)cc1 | 43% | 12µM* | ? | 13µM* | ? | ?
CN(C)CCC(=O)c1ccc2c(c1)OCO2 | -10% | 1% | -3% | 1% | -11% | 2%
CC(C)c1c(C(=O)N/N=C/c2cccs2)nnn1-c1nonc1N | nt | 0% | 3% | 17µM* | 2% | 8%
COc1ccc2oc(-c3cccc(NC(=O)c4cc([N+](=O)[O-])ccc4N4CCOCC4)c3)nc2c1 | 8% | nt | nt | ? | nt | nt
COc1ccc2ccccc2c1/C=N/Nc1ccc(Cl)c(C(=O)O)c1 | nt | 11% | ? | ? | 17% | ?
O=c1nc(N/N=C/C=C/c2ccccc2)cn[nH]1 | nt | 2.1µM* | 0.35µM* | 4.8µM* | ? | 0.5µM*
Cc1[nH]c2ccccc2c1C(=O)CSc1ccc(Cl)cc1 | 9% | ? | 26% | ? | 11% | 23%
CCOc1ccc(Nc2oc(/C=C/c3cc(OC)c(OC)c(OC)c3)nc2C#N)cc1 | 24% | nt | nt | 1% | nt | nt
O=C1CN(C(=O)c2ccccc2)C(c2ccccc2)c2cc(F)ccc2N1 (stereo not drawn) | nt | 0% | 0% | -1% | 13% | -1%
COc1cccc(-c2nc(S(=O)(=O)c3ccc(Cl)cc3)c(NCc3ccccc3)o2)c1 | -1% | nt | nt | -5% | nt | nt
CC(C)OCCCNC(=O)Cc1ccc(NC(=O)N2CCCCc3ccccc32)cc1 | nt | nt | nt | -11% | nt | nt
Nc1ccc2oc(-c3ccccc3Cl)nc2c1 | 2.8µM* | 3.7µM* | 0.45µM* | 1.3µM* | ? | ?
